Source: PubChem BioAssay (National Center for Advancing Translational Sciences (NCATS))
Shown is part of a subset that was picked to be rich in hits.
KDM5B inh: Primary screen for KDM5B Histone Demethylases FDH-coupled qHTS; 2.6% of 220,000 active; KDM5B demethylase, FDH-coupled NADH fluorescence (FDH is formaldehyde dehydrogenase); Lysine-specific demethylase 5B (Homo sapiens), Q9UGL1; Potency, µM (highest dose often 57.7 µM), most hits filed as inhibitors; active = well fitted inhibition curve with a large enough effect; also: 0% is about no effect; nearly all actives have a fitted effect of over 70% in size
Target sequence (Q9UGL1 whole entry, looked up): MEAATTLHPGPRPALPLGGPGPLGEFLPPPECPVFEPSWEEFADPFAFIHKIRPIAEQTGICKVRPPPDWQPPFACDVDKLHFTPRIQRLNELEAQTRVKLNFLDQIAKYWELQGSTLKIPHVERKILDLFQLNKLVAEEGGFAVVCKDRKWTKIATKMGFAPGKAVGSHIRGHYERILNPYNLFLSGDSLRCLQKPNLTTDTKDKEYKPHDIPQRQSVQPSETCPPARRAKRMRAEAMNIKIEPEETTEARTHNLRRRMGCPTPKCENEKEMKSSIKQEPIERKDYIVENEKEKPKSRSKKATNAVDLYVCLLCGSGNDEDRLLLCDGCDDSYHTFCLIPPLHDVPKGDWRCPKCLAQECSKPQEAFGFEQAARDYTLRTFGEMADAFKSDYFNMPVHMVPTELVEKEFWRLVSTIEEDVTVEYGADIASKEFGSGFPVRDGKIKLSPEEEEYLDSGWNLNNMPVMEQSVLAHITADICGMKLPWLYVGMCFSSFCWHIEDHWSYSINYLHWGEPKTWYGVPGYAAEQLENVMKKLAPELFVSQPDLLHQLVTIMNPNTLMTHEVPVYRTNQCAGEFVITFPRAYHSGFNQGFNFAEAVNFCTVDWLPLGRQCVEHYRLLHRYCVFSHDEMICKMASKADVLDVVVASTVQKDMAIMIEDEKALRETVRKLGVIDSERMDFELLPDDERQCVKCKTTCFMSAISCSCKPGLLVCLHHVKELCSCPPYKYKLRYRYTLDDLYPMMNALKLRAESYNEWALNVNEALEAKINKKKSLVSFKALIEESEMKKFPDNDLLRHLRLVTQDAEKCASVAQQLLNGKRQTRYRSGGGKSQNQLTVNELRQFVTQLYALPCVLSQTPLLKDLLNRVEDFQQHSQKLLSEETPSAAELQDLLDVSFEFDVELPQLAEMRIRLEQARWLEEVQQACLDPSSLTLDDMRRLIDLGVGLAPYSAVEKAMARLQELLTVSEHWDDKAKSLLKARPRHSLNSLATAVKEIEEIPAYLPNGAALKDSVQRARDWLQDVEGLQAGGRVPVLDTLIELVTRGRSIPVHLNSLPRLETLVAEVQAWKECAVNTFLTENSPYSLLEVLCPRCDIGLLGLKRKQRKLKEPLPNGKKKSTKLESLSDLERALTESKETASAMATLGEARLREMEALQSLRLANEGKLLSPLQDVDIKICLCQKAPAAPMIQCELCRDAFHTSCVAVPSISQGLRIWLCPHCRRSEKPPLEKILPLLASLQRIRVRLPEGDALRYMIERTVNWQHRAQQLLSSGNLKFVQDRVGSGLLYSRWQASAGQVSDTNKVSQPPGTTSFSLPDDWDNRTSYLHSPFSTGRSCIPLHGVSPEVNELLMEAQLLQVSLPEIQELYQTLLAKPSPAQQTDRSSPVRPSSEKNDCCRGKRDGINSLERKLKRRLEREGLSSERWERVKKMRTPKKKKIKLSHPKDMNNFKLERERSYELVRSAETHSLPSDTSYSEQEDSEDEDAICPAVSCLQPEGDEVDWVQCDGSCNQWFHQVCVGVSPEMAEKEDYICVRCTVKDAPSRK
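Measured: NADH fluorescence change, 30 min, RT. System: KDM5BΔAP 200 nM final, H3K4me3 peptide, α-KG, Fe(II), ascorbate, NAD⁺ plus FDH, pH 7.5 HEPES. Compounds: titrated, 10 min pre-incubation with enzyme.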
* = called active by the depositor; i = inactive. Potency is read from the fitted curve at half-maximal effect.

SMILES	KDM5B inh
NC(=O)COc1ccc(C(=O)N[C@@H]2CN(C(=O)NC3CCCCC3)CCC[C@H]2O)cc1	i
COc1ccc(S(=O)(=O)NCC2Cn3cccc3C(=O)N2Cc2ccccc2)cc1 (centres undefined)	i
CNC(=O)[C@@H]1CN(C(=O)c2ocnc2C)C[C@H]1COC	i
CCc1ccc(N2CC(c3noc(-c4ccc(N(C)C)cc4)n3)CC2=O)cc1 (centres undefined)	32µM*
CS(=O)(=O)N1CCOc2ccc(CCC(=O)NCCCN3CCOCC3)cc2C1	i
Cc1ccc2c(C)c(CCC(=O)Nc3cc(Cl)ccc3F)c(=O)oc2c1	i
CCCNC(=O)NC(=O)COC(=O)c1ccc(-n2nc(C)cc2C)cc1	i
COc1cc(OC)c(OC)cc1CNC(=O)Cc1cccc(C(F)(F)F)c1	i
Cc1cnc(C(=O)N[C@@H]2CCC[C@@H]2C(=O)N2CCN(c3ccccn3)CC2)cn1	i
O=C(CCCN1C(=O)C(c2ccccc2)Oc2cccnc21)NCc1ccccc1 (centres undefined)	i
COc1cccc(Nc2ncc(-c3cccc(N(C)C)c3)c3c2OCC3)c1	22µM*
CCc1ccccc1NC(=O)c1ccccc1SCc1cccs1	i
COc1ccc(CC(=O)N2CC[C@@H](CC(=O)O)[C@@H](CCN(C)CCN(C)C)C2)cc1	i
Cc1cc2nc3n(c(=O)c2n1CC(=O)Nc1cccc(C#N)c1)CCCC3	i
CCCCCc1ccc(-c2ccc(-c3ccc(C#N)cc3)nc2)cc1	i
O=c1c2c(nc3cc[nH]n13)CN(S(=O)(=O)c1cccc(C(F)(F)F)c1)CC2	i
O/N=C/c1ccc(OCc2ccc(Cl)cc2Cl)cc1	i
c1csc(CN2Cc3[nH]cnc3C[C@H]2c2nc(-c3ccc4ccccc4c3)no2)c1	28µM*
Cc1ccc(C(=O)NCc2cccnc2Oc2ccccc2F)c(=O)n1C	28µM*
C[S+](=O)([O-])CCn1ncc2cc(OCc3cccc(-c4ccccc4O)c3)ccc21	i
COc1ccc2oc(=O)c(-c3nc4ccc(C)cc4[nH]3)cc2c1	i
COc1cc(NC(=O)O[C@@H]2CO[C@H]3[C@@H]2OC[C@@H]3NC(=O)c2cccs2)cc(OC)c1	i
CN(C)C[C@@H]1CN(c2ccncn2)C[C@H]1NC(=O)CC1CCCCC1	i
CCCc1nnc(NC(=O)Cn2ccc3c(Cl)cccc32)s1	i
CS(=O)(=O)c1ccc(C(=O)N(Cc2ccco2)Cc2cccs2)cc1	i
SMILES	KDM5B inh
O=c1[nH]c(SCc2ccccc2)nc2nc[nH]c12	i
COc1cc(C#N)ccc1OCc1cccc(COc2ccc(C#N)cc2OC)c1	i
CCc1ccc(-c2nc(C(=O)N3CCN(C(C#N)c4ccc(F)cc4)CC3)cs2)cc1 (centres undefined)	i
O=C1Nc2ccc(-c3ccc4c(c3)OCO4)cc2C(=O)N2CCN(C(=O)C3CCCC3)C[C@@H]12	22µM*
Cc1cc(-c2ccnc(-c3nnc(C)n3-c3ccccc3)c2)ccn1	i
Cn1c(C(=O)NCCNC(=O)CC2CCCCC2)cc2ccccc21	i
Cc1cccc(C)c1NC(=O)CSc1ncnc2ccccc12	i
O=C1CCN(Cc2cccc(F)c2)CCOCCN1	i
CCOc1ccc(C2Cn3nnc(-c4nc(-c5ccncc5)no4)c3CO2)cc1 (centres undefined)	i
COc1ccccc1C(=O)N1CCCC(c2nn[nH]n2)C1 (centres undefined)	i
Cc1ccc(NC(=O)c2n[nH]c(=O)c3ccccc23)cc1S(=O)(=O)N1CCCCCC1	i
CC(=O)N1CCCC2(C1)CN(C)c1ccc(C(=O)NCCc3ccccc3)cc12 (centres undefined)	35µM*
COc1ccc(OCC2(C)COc3ccc(C(=O)N4CCN(C)C(=O)C4)cc3N2)cc1 (centres undefined)	i
CCCNc1c(NC(=O)c2cccc(C)c2)c(=O)oc2ccccc12	i
COc1ccc(OC)c(CN2CCC3OCCN(Cc4ccccc4)C(=O)C3C2)c1 (centres undefined)	i
CCCCn1c(=O)n(CC(=O)Nc2ccc(F)c(F)c2)c(=O)c2c1ncn2CCC(C)C	i
COc1ccc(CNC(=O)COc2ncnc3c(Cl)cc(Cl)cc23)cc1	i
O=C1C(O)C2(CCCCC2)N1C1CCN(Cc2ccc(F)c(F)c2)CC1 (centres undefined)	i
CC(C)c1nc2nccc(-c3cc4ccccc4o3)n2n1	i
O=C(c1ccccc1Cl)N1CCc2nc(C3CC3)nc(-c3ccc(O)cc3)c2CC1	i
Cc1nn(C)c(C)c1-c1ccnc(NCC2CC(=O)N(C3CCCC3)C2)n1 (centres undefined)	25µM*
CN1c2cccnc2CN(CC2CCCCC2)CC[C@H]1CO	28µM*
CCOC(=O)N1CCC(NC(=O)c2ccccc2C2CCNC2)CC1 (centres undefined)	i
COc1ccc(NC(=O)Cn2c(=O)n(Cc3ccc4c(c3)OCO4)c(=O)c3ccc(C(=O)NC4CCCCC4)cc32)cc1	i
COc1ccc(-c2ccc3ncn(C)c(=O)c3n2)cc1OC	i
SMILES	KDM5B inh
Cc1ccc(-n2c(=O)c3ccc(C(=O)NCc4ccco4)cc3n(Cc3cccc(Cl)c3)c2=O)cc1	i
Cc1noc(-c2ccccc2OC2CCN(S(C)(=O)=O)C2)n1 (centres undefined)	22µM*
O=C(N/N=C/c1ccc([N+](=O)[O-])o1)c1ccc(NC(=O)C2CCCCC2)cc1	i
COc1ccc(OCC(=O)Nc2ncc(-c3ccc(OC)nc3)c3c2OCC3)cc1	i
O=C(c1nc(-c2ccsc2)c2cnccn12)N1CCOCC1	35µM*
NC(=O)c1cccc(OCc2ccccc2)c1	i
CC1CCC(NC(=O)c2cc(Cl)ccn2)CC1 (centres undefined)	i
O=C(c1ccoc1)N1CC[C@@H]2COCCN(Cc3ccccc3)[C@@H]2C1	i
O=C(O)c1cccc(OCc2ccc(Cl)cc2)c1	i
N#Cc1nc(/C=C/c2ccc(Cl)cc2)oc1N1CCN(C(=O)c2ccco2)CC1	i
O=C(NCc1nnc2ccc(-c3ccccc3)nn12)c1ccoc1	32µM*
CCSc1oc(-c2ccccc2)nc1S(=O)(=O)c1ccc(C)cc1	i
CCOc1ccc(C(=O)N2CC(COC)C3(CCNCC3)C2)cc1OCC (centres undefined)	i
C[N+]1(C)CCNCC1	i
COCCn1ncc(N2CCCC(CC(=O)N3CCN(c4ccccn4)CC3)C2)cc1=O (centres undefined)	i
COc1ccc(NC(C)=O)cc1NC(=O)C(=O)c1c[nH]c2ccccc12	i
CCC(NC(=O)Cn1c(=O)c2c(ncn2C)n(C)c1=O)c1ccc(Cl)cc1 (centres undefined)	i
C#Cc1cccc(NC(=O)c2n[nH]c(=O)c3ccccc23)c1	i
Cc1cccc(C(=O)N2CCCC3(C2)NC(=O)N(Cc2ccccc2)C3=O)c1 (centres undefined)	i
O=C(c1ccc2[nH]ccc2c1)N1CCCC(Cc2noc(-c3cnccn3)n2)C1 (centres undefined)	i
CCN1CC(CN(C)S(=O)(=O)N(CC)CC)Oc2ccccc21 (centres undefined)	i
CC(C)c1ccc(/C=N/NC(=O)c2ccncc2)cc1	i
CCc1ncncc1C(=O)O	i
COc1ccccc1CNc1ccc2nnc(CCNC(=O)c3ccc(C)cc3)n2n1	i
Cc1cccc([S+](=O)([O-])N2CCC3(CC2)OCCN(CC2CC2)C3=O)c1	i
COc1cccc(-c2cc3c(=O)n(CCNC(=O)c4ccc(C(C)(C)C)cc4)ccn3n2)c1	25µM*
